RECQ1 inh-1 = blocks DNA unwinding by human RECQ1; P46063; RECQ1 DNA unwinding, red fluorescence kinetic read; Potency, µM (titrated, usually from 57.3 µM), for inactives: at the top dose activity, negative = inhibition, most hits filed as inhibitors; 0.54% of 240,000 active; AID 2549;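 note: plate controls were vehicle for no effect and no enzyme for full effect; nearly all actives have a fitted effect of over 30% in size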
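50 nM RECQ1T1 preincubated 15 min with compound in Tris pH 8.0 buffer with MgCl2, DTT, Tween-20 and 2.5 ug/ml poly(dI-dC); started with 200 nM TAMRA/BHQ-2 forked duplex and 2 mM ATP. Unwinding read as fluorescence (525/598 nm), two reads 2 h apart.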
RGS4 inhibitor = blocks human RGS4-accelerated GTP hydrolysis | Potency, µM (top dose mostly 114 µM), for inactives: at the top dose activity change, negative = inhibition, hits mostly inhibitors | Transcreener GDP fluorescence polarization, RGS4-accelerated GTP hydrolysis | 0.039% of 390,000 active | P49798 | AID 504845; note: nearly all actives have a fitted effect of over 75% in size
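MLSMR compounds (23 nl, pin-transferred) preincubated 10 min at room temperature with a 500nM (2x) first reagent, then RGS4 at 900nM (2x) plus Transcreener GDP mix added; fluorescence polarization (620/688 nm) read before and after 90 min at 30 °C.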
TDP1 block = blocks human tyrosyl-DNA phosphodiesterase 1; Q9NUW8; recombinant TDP1, AlphaScreen DNA substrate cleavage; Potency, µM (top dose mostly 130 µM), inactives show top-dose activity change, negative = inhibition, hits mostly inhibitors; 0.28% of 350,000 active; AID 485290; note: nearly all actives have a fitted effect of over 40% in size
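Compounds were preincubated with Tdp1 (1 nM final) for 15 min at room temperature before substrate (15 nM final) started a 5 min reaction; beads (10 ug/ml final) were then added for 10 min before AlphaScreen detection.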
APE1 inh-1 = inhibitors of human APE1 endonuclease; recombinant APE1, TAMRA/BHQ-2 abasic DNA cleavage fluorescence; Potency, µM (top dose mostly 65.8 µM), for the others: top-dose activity change, negative = inhibition, usual class: inhibitors; 0.35% of 350,000 active; AID 2517;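 note: plate controls were vehicle for no effect and reference inhibitor for full effect; nearly all actives have a fitted effect of over 55% in size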
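APE1 at 0.75 nM preincubated 15 min at room temperature with compound. Reaction then started with 50 nM double-stranded THF-abasic substrate labelled with TAMRA/BHQ-2, and 525/598 nm fluorescence read kinetically. Activity taken as third-minus-first read difference, normalized to DMSO and NSC13755 controls.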
BLM inh-1 = inhibitors of human Bloom syndrome helicase BLM; P54132; recombinant BLM DNA unwinding, fluorescence dequenching; Potency, µM (doses to about 56.1 µM), for inactives: at the highest dose activity change, negative = inhibition, hits mostly inhibitors; 0.2% of 350,000 active; AID 2528;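 note: plate controls were vehicle for no effect and no enzyme for full effect; nearly all actives have a fitted effect of over 35% in size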
Target sequence (P54132 whole entry, looked up): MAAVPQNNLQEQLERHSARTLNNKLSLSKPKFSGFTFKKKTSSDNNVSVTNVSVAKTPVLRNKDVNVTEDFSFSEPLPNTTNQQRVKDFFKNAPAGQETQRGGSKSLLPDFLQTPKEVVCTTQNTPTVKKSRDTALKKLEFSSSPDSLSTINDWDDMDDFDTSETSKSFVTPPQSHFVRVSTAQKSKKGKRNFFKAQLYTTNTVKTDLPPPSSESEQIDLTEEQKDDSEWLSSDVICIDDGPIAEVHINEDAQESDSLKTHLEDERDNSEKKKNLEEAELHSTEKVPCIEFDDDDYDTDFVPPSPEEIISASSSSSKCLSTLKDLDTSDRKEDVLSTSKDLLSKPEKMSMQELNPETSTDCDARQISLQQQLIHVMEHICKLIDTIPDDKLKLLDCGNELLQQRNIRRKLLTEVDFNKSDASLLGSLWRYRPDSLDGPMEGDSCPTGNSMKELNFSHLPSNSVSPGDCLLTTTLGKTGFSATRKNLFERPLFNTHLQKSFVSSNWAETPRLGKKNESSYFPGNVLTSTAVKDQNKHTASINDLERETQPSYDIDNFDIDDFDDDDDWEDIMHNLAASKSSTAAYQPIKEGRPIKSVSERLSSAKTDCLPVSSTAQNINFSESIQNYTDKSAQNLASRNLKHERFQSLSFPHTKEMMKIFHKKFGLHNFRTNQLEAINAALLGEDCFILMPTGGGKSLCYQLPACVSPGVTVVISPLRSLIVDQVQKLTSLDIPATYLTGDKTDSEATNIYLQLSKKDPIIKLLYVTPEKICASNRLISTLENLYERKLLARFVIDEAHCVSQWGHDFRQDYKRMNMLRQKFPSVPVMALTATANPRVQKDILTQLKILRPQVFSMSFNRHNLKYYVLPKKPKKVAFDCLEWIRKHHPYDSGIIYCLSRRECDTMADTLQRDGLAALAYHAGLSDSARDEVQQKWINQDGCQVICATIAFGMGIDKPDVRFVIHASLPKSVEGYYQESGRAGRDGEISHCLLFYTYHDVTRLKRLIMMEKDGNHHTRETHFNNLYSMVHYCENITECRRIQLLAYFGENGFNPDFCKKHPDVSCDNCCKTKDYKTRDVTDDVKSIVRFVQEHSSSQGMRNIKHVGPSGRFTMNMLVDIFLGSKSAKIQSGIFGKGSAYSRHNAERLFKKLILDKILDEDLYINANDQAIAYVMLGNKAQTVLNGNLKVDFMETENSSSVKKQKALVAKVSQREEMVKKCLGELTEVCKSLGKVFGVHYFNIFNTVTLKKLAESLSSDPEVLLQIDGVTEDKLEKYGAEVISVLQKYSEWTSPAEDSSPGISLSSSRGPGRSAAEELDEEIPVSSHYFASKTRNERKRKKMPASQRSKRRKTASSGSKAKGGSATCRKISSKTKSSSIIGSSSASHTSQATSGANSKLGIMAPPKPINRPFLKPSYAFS
KAT2A inh = inhibitors of human GCN5L2 histone acetyltransferase | Q92830 | GCN5L2 HAT assay, ThioGlo1 CoA-SH fluorescence | Potency, µM (titrated, usually from 58.9 µM), for inactives: at the highest dose activity change, negative = inhibition, hits mostly inhibitors | 0.21% of 390,000 active | AID 504327
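GCN5L2 (20nM final) in 50mM HEPES, 0.1mM EDTA pH 7.5, 0.01% Tween-20 was preincubated 15 min at room temperature with compound, then given ThioGlo1 (50uM), H3(1-25) peptide (75uM) and acetyl-CoA (70uM); CoA-thiol fluorescence (Ex340/Em540) was read at 0 and 20 min.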
APE1 dye cs = counter-screen for APE1 inhibitors: DNA dye displacement | Potency, µM (doses to about 28.5 µM), without a hit: at the top dose activity change, negative = inhibition, usual class: inhibitors | 7% of 480 active | DNA fluorescent dye displacement counterscreen, fluorescence | shares compounds with APE1 inh-1;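 note: loss of thiazole orange fluorescence as the dye is displaced from duplex DNA; 0% = ThO with dsDNA and no compound and -100% = ThO without dsDNA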
Endo IV inh = counter-screen for APE1 inhibitors: inhibitors of E. coli endonuclease IV | Potency, µM (series often up to 27.1 µM), inactives show at the highest dose activity change, negative = inhibition, hits mostly inhibitors | AID 2565 | 4% of 560 active | E. coli Endo IV, fluorogenic AP-site DNA cleavage | shares compounds with APE1 inh-1;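 note: plate controls were uninhibited enzyme wells for no effect and no enzyme buffer wells for full effect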
APE1 inh-2 = confirmation of inhibitors of human APE1 endonuclease; shares compounds with APE1 inh-1; purified APE1, fluorogenic abasic-site DNA cleavage; Potency, µM (doses to about 57.1 µM), inactives show at the top dose activity change, negative = inhibition, most hits filed as inhibitors; 44% of 750 active; AID 2572; note: nearly all actives have a fitted effect of over 30% in size
APE1 FP inh = displaces DNA from human APE1 in FP assay. shares compounds with APE1 inh-1. APE1 binding to TAMRA-labelled double-stranded DNA, fluorescence polarization displacement. Potency, µM (series often up to 28.5 µM), for the others: at the top dose activity, negative = inhibition, hits mostly inhibitors. 7% of 480 active. AID 2573
BLM inh-2 = confirmation of inhibitors of human Bloom syndrome helicase BLM. shares compounds with BLM inh-1. BLM DNA unwinding, fluorescence quenching, biochemical. Potency, µM, for the others: max response, negative = inhibition, most hits filed as inhibitors. 40% of 220 active. AID 2585;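 note: strand separation dequenches TAMRA so unwinding raises red fluorescence; series mostly up to about 69 µM; nearly all actives have a fitted effect of over 45% in size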
RECQ1 inh conf = confirmation of human RECQ1 helicase inhibitors. shares compounds with RECQ1 inh-1. RECQ1 helicase DNA unwinding, fluorescence. Potency, µM (titrated, usually from 229 µM), without a hit: top-dose activity change, negative = inhibition, actives largely listed as inhibitors. 28% of 610 active. AID 2708; note: nearly all actives have a fitted effect of over 45% in size
RECQ1 ADP FP = ADP displacement flagged in RECQ1 inhibitor counter-screen | shares compounds with RECQ1 inh-1 | Potency, µM (series often up to 228 µM), for inactives: at the highest dose activity change, negative = inhibition, hits mostly inhibitors | 27% of 530 active | ADP fluorescence polarization displacement counterscreen; note: nearly all actives have a fitted effect of over 45% in size
RECQ1 inh-2 = blocks human RECQ1 DNA unwinding. 15% of 1,100 active. AID 504841. recombinant RECQ1 DNA unwinding, red fluorescence. shares compounds with RECQ1 inh-1. Potency, µM (series often up to 119 µM), inactives show at the top dose activity, negative = inhibition, hits mostly inhibitors; note: nearly all actives have a fitted effect of over 50% in size
Numbers without * were called inactive; i = inactive; ? = inconclusive; nt = no result shown; [ ] = dose if it differs, or a comment. The list is not random: actives were taken first. Their share in the collection is about 0.87%. Calls come from the whole dose curve; as a rule, active = well fitted curve in the direction sought with a large enough effect; inconclusive = small, poorly fitted or top-dose-only effect, or another doubt; inactive = no such curve, though single readings can be large; an effect the other way counts as inactive or inconclusive. Unless noted, % is set by controls: 0 for no effect and ±100 for the full control effect; potency is the fitted concentration of half-maximal effect.

SMILES	RECQ1 inh-1	RGS4 inhibitor	TDP1 block	APE1 inh-1	BLM inh-1	KAT2A inh	APE1 dye cs	Endo IV inh	APE1 inh-2	APE1 FP inh	RECQ1 inh-2	others
COc1ccc(C(=O)CC(=O)c2ccc(C(C)(C)C)cc2)cc1	32µM*	-2%	20µM*	8.9µM*	-15%	32µM*	?	-3%[57.1 µM]	7.9µM*	?	?	RECQ1 inh conf=13µM*;RECQ1 ADP FP=?
CCN(CC)C(=O)Cn1cnc2c1c(=O)n(C)c(=O)n2C	-17%	5%	2%	3%	1%	4%	nt	nt	nt	nt	nt
Cc1cc(=O)n2[nH]c(-c3ccsc3-n3c(C)ccc3C)cc2n1	8.9µM*	-12%[11.4 µM]	nt	3.5µM*	7.9µM*	-13%	-10%	10%	?	3%	?	RECQ1 inh conf=50µM*;RECQ1 ADP FP=32µM*
O=C(Cn1cnc2sc(-c3ccccc3)cc2c1=O)NCc1ccco1	20µM*	-73%[11.4 µM]	nt	32µM*	18µM*	?	11%	-11%	8.9µM*	?	nt	BLM inh-2=?;RECQ1 inh conf=40µM*;RECQ1 ADP FP=-22%[91.9 µM]
O=c1cc(-c2ccc(O)cc2)oc2cc(O)c(C3OC(CO)C(O)C(O)C3O)c(O)c12 (stereo not drawn)	?	-3%	-3%	7.1µM*	-16%	0%	-10%	-1%	13µM*	2%	50µM*
O=c1[nH]c(=S)[nH]c2nc[nH]c12	nt	-24%	-13%	nt	nt	nt	nt	nt	nt	nt	nt
O=C(c1ccncc1)N1CCN(C2CCC(c3ccccc3)CC2)CC1 (stereo not drawn)	?	40%	-9%	16%	2%	-11%	nt	nt	nt	nt	-12%
CC1(C)CC(=O)C2=C(C1)c1c(ccc3ccccc13)NC2c1ccc(C(=O)O)cc1 (stereo not drawn)	nt	13%	nt	9%	-3%	-30%	nt	nt	nt	nt	nt
C=CCn1c(O)c(N=NC(=O)CNC(=O)/C=C/c2ccco2)c2ccccc21	?	-22%	?	?	?	-14%	nt	nt	nt	nt	?
